Measured values taken from PubChem BioAssay (NCI).
Values joined by “and” are separate entries in the source; they are usually repeats but may differ in a detail not shown here. Equal entries are not always repeated. This is part of a sample that, as a whole, favours compounds with a hit. Of some 79,000 tested, about 15% had one in any assay. Some compounds were tested as several samples or in several runs, with calls that do not always agree. Active and inactive are the calls of the source. No stated cut-off is given here; in the data, active means growth inhibition above about 70%; inactive means the rest.

Legend:
[1] = NCI Yeast Anticancer Drug Screen. Data for the rad50 strain (AID 155);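 further: 0% = growth of vehicle-only cultures of the same strain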; settings: S. cerevisiae rad50 strain growth inhibition, stronger effect = higher value
Summary of the method: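 Readout: growth inhibition relative to vehicle-treated cultures. Compound exposure was carried out in a genetically defined yeast strain deficient in DNA damage repair.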

[2] = NCI Yeast Anticancer Drug Screen. Data for the mec2-1 strain (AID 157); settings: S. cerevisiae mec2-1 strain, stronger effect = higher value
Summary of the method: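 Growth inhibition is read against vehicle-treated controls after compound exposure of the mec2-1 yeast strain, which is defective in DNA damage repair or cell cycle control.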

[3] = NCI Yeast Anticancer Drug Screen. Data for the sgs1 mgt1 strain (AID 161);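 further: 0% = growth of cultures given vehicle only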; settings: S. cerevisiae sgs1 mgt1 strain, stronger effect = higher value
Summary of the method: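 Percent growth inhibition was derived by comparing compound-exposed mutant yeast with vehicle-exposed cultures. The strain carries alterations in DNA damage repair.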

[4] = NCI Yeast Anticancer Drug Screen. Data for the cln2 rad14 strain (AID 165);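 further: 0% = growth equal to vehicle treated cultures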; settings: S. cerevisiae cln2 rad14 strain, stronger effect = higher value
Summary of the method: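 Growth inhibition, relative to vehicle-treated controls, is the read-out. The test organism is a yeast strain with defined genetic alterations, cln2 rad14.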

[5] = NCI Yeast Anticancer Drug Screen. Data for the bub3 strain (AID 167); settings: S. cerevisiae bub3 mutant strain, stronger effect = higher value
Summary of the method: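 Readout: yeast growth inhibition, expressed relative to vehicle-only wells. The test organism is a mutant strain from a panel with lesions in DNA repair or checkpoint genes.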

[6] = NCI Yeast Anticancer Drug Screen. Data for the mlh1 rad18 strain (AID 175); settings: S. cerevisiae mlh1 rad18 strain growth inhibition, stronger effect = higher value
Summary of the method: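 Cells of a genetically altered yeast strain, deficient in DNA damage repair, were treated with compound. Their growth was then compared with that of vehicle-treated cultures to give inhibition.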

[7] = at 5.0 µM (retest, dose inferred, filed as 0.5)
[8] = at 50.0 µM (retest, dose inferred, filed as 5.0)

| Structure (SMILES) | growth inhibition [1, 7] | growth inhibition [1, 8] | growth inhibition ([1]; at 50.0 µM) | growth inhibition [2, 7] | growth inhibition [2, 8] | growth inhibition ([2]; at 50.0 µM) | growth inhibition [3, 7] | growth inhibition [3, 8] | growth inhibition ([3]; at 50.0 µM) | growth inhibition [4, 7] | growth inhibition [4, 8] | growth inhibition ([4]; at 50.0 µM) | growth inhibition [5, 7] | growth inhibition [5, 8] | growth inhibition ([5]; at 50.0 µM) | growth inhibition [6, 7] | growth inhibition [6, 8] | growth inhibition ([6]; at 50.0 µM) |
| --- | --- | --- | --- | --- | --- | --- | --- | --- | --- | --- | --- | --- | --- | --- | --- | --- | --- | --- |
| Cc1cc(C)[nH]c(=O)n1 | -2% (inactive) | 16% (inactive) | -22.4% (inactive) and 84.2% (active) | -1% (inactive) | 11% (inactive) | -16.4% (inactive) and 2.9% (inactive) | 2% (inactive) | 7% (inactive) | -9.15% (inactive) and 22.4% (inactive) | 6% (inactive) | 13% (inactive) | -18.1% (inactive) and 22.9% (inactive) | -4% (inactive) | -2% (inactive) | -2.25% (inactive) and 14.7% (inactive) | -2% (inactive) | 7% (inactive) | -14.6% (inactive) and 45.2% (inactive) |
| O=C(/C=C/c1ccc(Cl)cc1)NC1C=Nc2ccc([N+](=O)[O-])cc2NC1=O (stereo unspecified) | 32% (inactive) | 94% (active) | 95.8% (active) | -27% (inactive) | 93% (active) | 96.5% (active) | 29% (inactive) | 93% (active) | 96.6% (active) | 13% (inactive) | 93% (active) | 92.5% (active) | 0% (inactive) | 92% (active) | 92.3% (active) | 13% (inactive) | 88% (active) | 97.2% (active) |
| COc1c(CBr)c(CBr)c(OC)c2c1C(=O)c1ccccc1C2=O | 33% (inactive) | 99% (active) | 87.2% (active) | 14% (inactive) | 99% (active) | 63.8% (inactive) | 23% (inactive) | 99% (active) | 86.7% (active) | 2% (inactive) | 99% (active) | 41% (inactive) | 9% (inactive) | 99% (active) | 64.2% (inactive) | 19% (inactive) | 99% (active) | 92.8% (active) |
| CCCCCCCCCCCCc1ccc(S(=O)(=O)O)cc1.[Cu+2] | -6% (inactive) | 88% (active) | 90.3% (active) | 14% (inactive) | 70% (active) | 64.9% (inactive) | 6% (inactive) | 97% (active) | 41.2% (inactive) | 2% (inactive) | 81% (active) | 17.3% (inactive) | -9% (inactive) | 82% (active) | 43.8% (inactive) | 15% (inactive) | 93% (active) | 66% (inactive) |
| Clc1ccc(CN2CCCN(Cc3ccc(Cl)cc3)C2c2cc3ccccc3c3ccccc23)cc1 | 49% (inactive) | 99% (active) | 70% (active) | 19% (inactive) | 98% (active) | 68.5% (inactive) | 38% (inactive) | 98% (active) | 87.8% (active) | 22% (inactive) | 96% (active) | 33.1% (inactive) | 22% (inactive) | 98% (active) | 98.7% (active) | 45% (inactive) | 98% (active) | 89.2% (active) |
| CN(C)c1ccc(/C=C/c2cc[n+](C)c3ccccc23)cc1 | -3% (inactive) and -12% (inactive) | 81% (active) and 53% (inactive) | 95.3% (active) and 71.3% (active) | 0% (inactive) and -25% (inactive) | 93% (active) and 83% (active) | 97.9% (active) and 86.2% (active) | 3% (inactive) and -10% (inactive) | 92% (active) and 88% (active) | 93.7% (active) and 83.4% (active) | -2% (inactive) and -5% (inactive) | 89% (active) and 57% (inactive) | 96.6% (active) and 66.7% (inactive) | -3% (inactive) and -17% (inactive) | 85% (active) and 83% (active) | 97.5% (active) and 82.8% (active) | -8% (inactive) and -21% (inactive) | 93% (active) and 80% (active) | 97.7% (active) |
| CCN(CC)C(=S)Sc1nc2ccccc2s1 | -3% (inactive) | 88% (active) | 34.2% (inactive) | -2% (inactive) | 87% (active) | -12.1% (inactive) | 0% (inactive) | 95% (active) | 16.7% (inactive) | -7% (inactive) | 13% (inactive) | -54.5% (inactive) | 24% (inactive) | 91% (active) | 68.1% (inactive) | 5% (inactive) | 63% (inactive) | 18.4% (inactive) |
| O=C(C(=Cc1ccccc1)C(=O)c1ccccc1)c1ccccc1 | 42% (inactive) | 92% (active) | 86.5% (active) and 21.2% (inactive) | 54% (inactive) | 95% (active) | 90.5% (active) and 7.7% (inactive) | 50% (inactive) | 95% (active) | 89.5% (active) and 18.9% (inactive) | 50% (inactive) | 89% (active) | 83.8% (active) and -79.9% (inactive) | 84% (active) | 96% (active) | 88% (active) and 51.6% (inactive) | 69% (inactive) | 94% (active) | 87.8% (active) and 20.8% (inactive) |
| Nc1cc(Cl)c(S(=O)(=O)O)cc1Cl | 67% (inactive) | 98% (active) | -16.2% (inactive) and 35.6% (inactive) | 18% (inactive) | 98% (active) | -1.25% (inactive) and -2.55% (inactive) | 9% (inactive) | 96% (active) | -1.55% (inactive) and -2.6% (inactive) | -7% (inactive) | 96% (active) | -14% (inactive) and 39.3% (inactive) | 12% (inactive) | 98% (active) | -6.55% (inactive) and 1.75% (inactive) | 28% (inactive) | 98% (active) | 5.2% (inactive) and 30.6% (inactive) |
| COC(=O)[C@]1(C)CCC[C@]2(C)c3ccc(C(C)C)cc3CC[C@@H]12 | 0% (inactive) | 40% (inactive) | -12.8% (inactive) and 98.4% (active) | 6% (inactive) | 97% (active) | 3.05% (inactive) and 99.1% (active) | -8% (inactive) | 74% (active) | 13.8% (inactive) and 99% (active) | 0% (inactive) | 41% (inactive) | -19.3% (inactive) and 99% (active) | 1% (inactive) | 43% (inactive) | -31.1% (inactive) and 99.2% (active) | -1% (inactive) | 66% (inactive) | 10.1% (inactive) and 99% (active) |
| NNc1ccc2ccccc2c1 | 28% (inactive) | 86% (active) | 97.2% (active) and 22.5% (inactive) | 4% (inactive) | 56% (inactive) | 85.6% (active) and 2.95% (inactive) | 13% (inactive) | 57% (inactive) | 95.5% (active) and 26.1% (inactive) | 16% (inactive) | 30% (inactive) | 90.2% (active) and 29.1% (inactive) | 16% (inactive) | 77% (active) | 91.2% (active) and 21.1% (inactive) | 33% (inactive) | 91% (active) | 97.2% (active) and 25.7% (inactive) |
| CCN(C(=O)C(Cl)Cl)C(Cc1ccccc1)c1ccccc1 (stereo unspecified) | -1% (inactive) | 58% (inactive) | 91.5% (active) | -1% (inactive) | 61% (inactive) | 96.3% (active) | -1% (inactive) | 80% (active) | 93.8% (active) | -4% (inactive) | 74% (active) | 86.8% (active) | 10% (inactive) | 61% (inactive) | 86.8% (active) | 2% (inactive) | 72% (active) | 86% (active) |
| CC1(C)N(OC2CCCCO2)C(c2ccccc2)C(c2ccccc2)=[N+]1[O-] (stereo unspecified) | 18% (inactive) | 24% (inactive) | 34% (inactive) | 12% (inactive) | 21% (inactive) | 3.05% (inactive) | 18% (inactive) | 18% (inactive) | -13.7% (inactive) | 17% (inactive) | 27% (inactive) | 7.4% (inactive) | 19% (inactive) | 25% (inactive) | -23% (inactive) | 21% (inactive) | 24% (inactive) | -6.55% (inactive) |
| Fc1ccc(/C=C2\COCC3=C2NC(=S)NC3c2ccc(F)cc2)cc1 (stereo unspecified) | 32% (inactive) | 98% (active) | 88.6% (active) | 28% (inactive) | 99% (active) | 93% (active) | 72% (active) | 99% (active) | 91.2% (active) | 59% (inactive) | 99% (active) | 90.5% (active) | 77% (active) | 100% (active) | 90.7% (active) | 26% (inactive) | 98% (active) | 90.7% (active) |
| O=C(O)COc1ccc(OCC(=O)O)cc1 | 3% (inactive) | 42% (inactive) | -11.4% (inactive) and 55.8% (inactive) | -3% (inactive) | -2% (inactive) | -5.05% (inactive) and -20.9% (inactive) | -1% (inactive) | 1% (inactive) | -11.5% (inactive) | 1% (inactive) | -5% (inactive) | -68.3% (inactive) | 1% (inactive) | 4% (inactive) | -4.55% (inactive) | -3% (inactive) | 1% (inactive) | 0.9% (inactive) and 18.2% (inactive) |
| CC1CC=CCC1C(=O)O (stereo unspecified) | 8% (inactive) | -1% (inactive) | 36% (inactive) and 9.75% (inactive) | 2% (inactive) | -2% (inactive) | -17.2% (inactive) and 28.9% (inactive) | 2% (inactive) | -3% (inactive) | -10.5% (inactive) and -4.9% (inactive) | 13% (inactive) | 3% (inactive) | -8.4% (inactive) and -41.3% (inactive) | 6% (inactive) | 2% (inactive) | 33.3% (inactive) and -3.9% (inactive) | 4% (inactive) | -5% (inactive) | 9.65% (inactive) and 10.2% (inactive) |
| CCN(CC)CCOc1ccc2c(C)c(-c3ccccc3)c(=O)oc2c1 | 0% (inactive) | 23% (inactive) | 62% (inactive) | -3% (inactive) | 34% (inactive) | 3% (inactive) | 10% (inactive) | 38% (inactive) | 34.8% (inactive) | -5% (inactive) | 18% (inactive) | -44.8% (inactive) | -4% (inactive) | 27% (inactive) | 60.8% (inactive) | 2% (inactive) | 30% (inactive) | 21.1% (inactive) |
